Inconclusive results are not listed. A call without a number means that no potency is given here. A number with no mark means an inactive call. Calls of active or inactive are those of the source. The call rests on the fitted dose curve; in most records, active means well fitted curve in the direction sought with a large enough effect; inconclusive means small, poorly fitted or top-dose-only effect, or another doubt; inactive means no such curve, though single readings can be large; an effect the other way counts as inactive or inconclusive.
Legend:
NIH3T3 = assay: qHTS assay to identify novel small-molecules to repurpose for Merkel cell carcinoma treatment (AID 1296009); settings: MCC and control cell lines, CellTiter-Glo viability, 72 h; at 44.8 µM (top of the series) unless noted; further: nearly all actives have a fitted effect of over 60% in size; further: potency means the concentration at half of the fitted maximal effect
Outline: (§1)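 After compound transfer in DMSO, plates were kept 72 hr at 37 degree celsius. Luminescent ATP signal from CellTiter-Glo served as viability measure, normalized against DMSO and no-cell controls.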

C33A = assay: Primary qHTS to identify gynecologic anti-cancer compounds using libraries of approved drugs and bioactive compounds (AID 1345084); settings: Gynecologic cancer cell panel viability, ATPlite luminescence, 48 h; series mostly up to 57.5 µM; further: nearly all actives have a fitted effect of over 55% in size
Outline: (§2)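 48 h compound exposure at 37 C, 5% CO2; five-point qHTS. ATPlite luminescence readout of cell ATP.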

CAOV3 = assay: as above; settings: Gynecologic cancer cell panel viability, ATPlite luminescence, 48 h; series mostly up to 57.5 µM
Outline: as §2

CASKI = assay: as above; settings: Gynecologic cancer cell panel viability, ATPlite luminescence, 48 h; series mostly up to 57.5 µM
Outline: as §2

Es-2 = assay: as above; settings: Gynecologic cancer cell panel viability, ATPlite luminescence, 48 h; series mostly up to 57.5 µM
Outline: as §2

HeLa = assay: as above; settings: Gynecologic cancer cell panel viability, ATPlite luminescence, 48 h; series mostly up to 57.5 µM
Outline: as §2

MKL-1 = assay: qHTS assay to identify novel small-molecules to repurpose for Merkel cell carcinoma treatment (AID 1296009); settings: MCC and control cell lines, CellTiter-Glo viability, 72 h; further: nearly all actives have a fitted effect of over 60% in size; further: potency means the concentration at half of the fitted maximal effect
Outline: as §1

MKL-2 = assay: as above; settings: MCC and control cell lines, CellTiter-Glo viability, 72 h
Outline: as §1

UISO = assay: as above; settings: MCC and control cell lines, CellTiter-Glo viability, 72 h
Outline: as §1

WaGa = assay: as above; settings: MCC and control cell lines, CellTiter-Glo viability, 72 h
Outline: as §1

Q: For C[C@]12CC[C@H]3[C@@H]([C@H](O)CC4=CC(=O)CC[C@@]43C)[C@@H]1CC[C@@H]2O, which outcome (NIH3T3) is on record?
A: inactive

Q: And the Potency (C33A)?
A: inactive

Q: And the Potency (CAOV3)?
A: inactive

Q: What about the Potency (CASKI) of the same molecule?
A: inactive

Q: What about the Potency (Es-2) of the same molecule?
A: inactive

Q: And the Potency (HeLa)?
A: inactive

Q: What does the source list for COC1CC(O[C@H]2CC[C@@]3(C)C(=CCC4C3C(O)[C@@H](O)[C@]3(C)[C@@H](C(C)=O)CC[C@]43O)C2)OC(C)C1OC1CC(OC)C(OC2OC(C)C(O)C(O)C2O)C(C)O1 (stereo partly specified)?
A: outcome (NIH3T3): inactive [at 9.27 µM]; activity change, negative = cytotoxicity (C33A): -3.17% [at 11.6 µM]; activity change, negative = cytotoxicity (CAOV3): -3.8% [at 11.6 µM]; activity change, negative = cytotoxicity (CASKI): -11.2% [at 11.6 µM]; activity change, negative = cytotoxicity (Es-2): -3.8% [at 11.6 µM]; activity change, negative = cytotoxicity (HeLa): -11.4% [at 11.6 µM]

Q: With COc1ccccc1CN[C@H]1C2CCN(CC2)[C@H]1C(c1ccccc1)c1ccccc1 as the molecule, how does the outcome (NIH3T3) read?
A: inactive

Q: And the Potency (C33A)?
A: inactive

Q: What about the Potency (CAOV3) of the same molecule?
A: inactive

Q: What about the Potency (CASKI) of the same molecule?
A: inactive

Q: And the Potency (Es-2)?
A: inactive

Q: What about the Potency (HeLa) of the same molecule?
A: inactive

Q: For CN(C)CCc1c[nH]c2ccc(CN3CCN(C)S3(=O)=O)cc12, which outcome (NIH3T3) is on record?
A: inactive

Q: What about the Potency (C33A) of the same molecule?
A: inactive

Q: What about the Potency (CAOV3) of the same molecule?
A: inactive

Q: What about the Potency (CASKI) of the same molecule?
A: inactive

Q: What about the Potency (Es-2) of the same molecule?
A: inactive

Q: And the Potency (HeLa)?
A: inactive

Q: How did the outcome (NIH3T3) turn out when CC(C)(O)[C@H]1O[C@H]2CC[C@@]3(C)[C@@](O)(CC[C@H]4Cc5c([nH]c6ccccc56)[C@@]43C)C2=CC1=O was run?
A: inactive [at 17.4 µM]

Q: What about the Potency (C33A) of the same molecule?
A: inactive

Q: And the Potency (CAOV3)?
A: inactive

Q: What about the Potency (CASKI) of the same molecule?
A: inactive

Q: And the Potency (Es-2)?
A: inactive

Q: What about the Potency (HeLa) of the same molecule?
A: inactive

Q: For CC(=O)O[C@H]1C[C@@H](OC(C)=O)C(C)(C)C2C[C@@H](O)[C@]3(C)C(CC[C@@]4(C)[C@H](C5=CC(=O)OC5O)C[C@H]5O[C@]543)[C@]21C (stereo partly specified), which outcome (NIH3T3) is on record?
A: inactive [at 17.4 µM]

Q: And the Potency (C33A)?
A: inactive

Q: And the Potency (CAOV3)?
A: inactive

Q: And the Potency (CASKI)?
A: inactive

Q: What about the Potency (Es-2) of the same molecule?
A: inactive

Q: What about the Potency (HeLa) of the same molecule?
A: inactive

Q: N#CC(OC1OC(COC2OC(CO)C(O)C(O)C2O)C(O)C(O)C1O)c1ccccc1 (stereo unspecified) was tested. Which outcome (NIH3T3) did it give?
A: inactive [at 17.4 µM]

Q: And the Potency (C33A)?
A: inactive

Q: And the Potency (CAOV3)?
A: inactive

Q: What about the Potency (CASKI) of the same molecule?
A: inactive

Q: What about the Potency (Es-2) of the same molecule?
A: inactive

Q: For CC1=CC2/C=C(\C)CCC(O)C3OC(C)(C)OC3CC(=O)OC23C(=O)NC(CC(C)C)C3C1C (stereo unspecified), which outcome (NIH3T3) is on record?
A: inactive [at 17.4 µM]

Q: What about the Potency (C33A) of the same molecule?
A: inactive

Q: What about the Potency (CAOV3) of the same molecule?
A: inactive

Q: And the Potency (CASKI)?
A: inactive

Q: And the Potency (Es-2)?
A: inactive

Q: What about the Potency (HeLa) of the same molecule?
A: inactive

Q: COC(=O)N1CCN(C(=O)Cc2ccc(Cl)c(Cl)c2)[C@@H](CN2CCCC2)C1 was tested. Which outcome (NIH3T3) did it give?
A: inactive

Q: And the Potency (C33A)?
A: inactive

Q: And the Potency (CAOV3)?
A: inactive

Q: What about the Potency (CASKI) of the same molecule?
A: inactive

Q: And the Potency (Es-2)?
A: inactive

Q: What about the Potency (HeLa) of the same molecule?
A: inactive

Q: CCC(C)(C#N)O[C@@H]1O[C@H](CO)[C@@H](O)[C@H](O)[C@H]1O (stereo partly specified) was tested. Which outcome (NIH3T3) did it give?
A: inactive

Q: What about the Potency (C33A) of the same molecule?
A: inactive

Q: What about the Potency (CAOV3) of the same molecule?
A: inactive

Q: And the Potency (CASKI)?
A: inactive

Q: And the Potency (Es-2)?
A: inactive

Q: And the Potency (HeLa)?
A: inactive

Q: C[CH2][Hg][S]c1ccccc1C(=O)O was tested. Which Potency (MKL-1) did it give?
A: 2.99 µM (active)

Q: And the Potency (MKL-2)?
A: 0.944 µM (active)

Q: What about the Potency (UISO) of the same molecule?
A: 2.99 µM (active)

Q: And the Potency (WaGa)?
A: 2.66 µM (active)

Q: Which results are given for CN1CCCC1CCOC(c1cc2nccc(C(=O)O)c2[nH]1)c1ccccc1Cl (stereo unspecified)?
A: outcome (NIH3T3): inactive; Potency (C33A): inactive; Potency (CAOV3): inactive; Potency (CASKI): inactive; Potency (Es-2): inactive; Potency (HeLa): inactive

Q: For Cc1cn(C[C@H](N)C(=O)O)c(=O)n(Cc2cc(-c3ccccc3)sc2C(=O)O)c1=O, which outcome (NIH3T3) is on record?
A: inactive

Q: What about the Potency (C33A) of the same molecule?
A: inactive

Q: And the Potency (CAOV3)?
A: inactive

Q: And the Potency (CASKI)?
A: inactive

Q: What about the Potency (Es-2) of the same molecule?
A: inactive

Q: And the Potency (HeLa)?
A: inactive

Q: How did the outcome (NIH3T3) turn out when CC(=O)OC1CC(O)C(C)(C)C2CC(OC(C)=O)C3(C)C(CCC4(C)C(c5ccoc5)C(=O)C5OC543)C12C (stereo unspecified) was run?
A: inactive [at 17.4 µM]

Q: What about the Potency (C33A) of the same molecule?
A: inactive

Q: What about the Potency (CAOV3) of the same molecule?
A: inactive

Q: And the Potency (CASKI)?
A: inactive

Q: What about the Potency (Es-2) of the same molecule?
A: inactive

Q: And the Potency (HeLa)?
A: inactive

Q: Which results are given for CCN1C[C@]2(COC(=O)c3ccccc3N3C(=O)C[C@H](C)C3=O)CC[C@H](OC)[C@@]34[C@@H]5C[C@H]6[C@H](OC)[C@@H]5[C@](O)(C[C@@H]6OC)[C@](O)([C@@H](OC)[C@H]23)[C@@H]14?
A: outcome (NIH3T3): inactive; Potency (C33A): inactive; Potency (CAOV3): inactive; Potency (CASKI): inactive; Potency (Es-2): inactive; Potency (HeLa): inactive

Q: What does the source list for CN1[C@H]2C[C@H](OC(=O)[C@H](CO)c3ccccc3)C[C@@H]1[C@@H](O)C2?
A: outcome (NIH3T3): inactive; Potency (C33A): inactive; Potency (CAOV3): inactive; Potency (CASKI): inactive; Potency (Es-2): inactive; Potency (HeLa): inactive

Q: Which outcome (NIH3T3) does the source give for COc1cc(C(=O)O[C@H]2[C@@H]3C=CO[C@@H](O[C@@H]4O[C@H](CO)[C@@H](O)[C@H](O)[C@H]4O)[C@@H]3[C@@]3(CO)O[C@@H]23)ccc1O here?
A: inactive [at 17.4 µM]

Q: What about the Potency (C33A) of the same molecule?
A: inactive

Q: What about the Potency (CAOV3) of the same molecule?
A: inactive

Q: And the Potency (CASKI)?
A: inactive

Q: And the Potency (Es-2)?
A: inactive

Q: What about the Potency (HeLa) of the same molecule?
A: inactive

Q: Which results are given for CN1C(=O)N(c2ccc(C#N)c(C(F)(F)F)c2)C(=O)[C@]1(CO)c1ccccc1?
A: outcome (NIH3T3): inactive; Potency (C33A): inactive; Potency (CAOV3): inactive; Potency (CASKI): inactive; Potency (HeLa): inactive

Q: How did the outcome (NIH3T3) turn out when C[C@]12CC[C@@H](O)C[C@H]1CC[C@@H]1[C@@H]2CC[C@]2(C)C(=O)CC[C@@H]12 was run?
A: inactive

Q: What about the Potency (C33A) of the same molecule?
A: inactive

Q: What about the Potency (CAOV3) of the same molecule?
A: inactive

Q: What about the Potency (CASKI) of the same molecule?
A: inactive

Q: And the Potency (Es-2)?
A: inactive

Q: What about the Potency (HeLa) of the same molecule?
A: inactive

Q: Which outcome (NIH3T3) does the source give for CN1[C@@H]2CC[C@H]1CC(OC(=O)C1C=Nc3ccccc31)C2 (stereo partly specified) here?
A: inactive

Q: And the Potency (C33A)?
A: inactive

Q: And the Potency (CAOV3)?
A: inactive

Q: What about the Potency (CASKI) of the same molecule?
A: inactive

Q: What about the Potency (Es-2) of the same molecule?
A: inactive

Q: What about the Potency (HeLa) of the same molecule?
A: inactive
